ADAM10 inh – human ADAM10 inhibitors, primary screen, biochemical, QFRET, HTS | inhibition, % at 7 µM | Disintegrin and metalloproteinase domain-containing protein 10 (Homo sapiens), O14672 | recombinant ADAM10, EDANS/DABCYL FRET peptide cleavage, 3 h | 370,000 tested, 0.62% active;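 active = inhibition above a per-campaign cutoff equal to the mean of compounds falling between control-based bounds plus 3 SD, cut at about 20% in these data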;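 note: 0% = DMSO wells while the 100% control is not disclosed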
PLC-gamma1 inh – PLC-gamma1 enzyme inhibitors, primary screen, biochemical, fluorescence, purified enzyme | 1-phosphatidylinositol 4,5-bisphosphate phosphodiesterase gamma-1 (Homo sapiens), P19174 | fluorogenic substrate | inhibition, % at 12.2 µM | 370,000 tested, 0.84% active
PLCb3 inh – human PLC-beta3 inhibitors, primary screen, biochemical, fluorescence; 1-phosphatidylinositol 4,5-bisphosphate phosphodiesterase beta-3 (Homo sapiens), Q01970; Purified PLC-beta3, fluorogenic substrate; inhibition, % at 12.2 µM; 370,000 tested, 0.18% active; in the data active = inhibition above about 11%;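 note: 0% = median of compound wells on plate and 100% = full blocker control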
ADAM17 inh – ADAM17 inhibitors, primary screen, biochemical, QFRET. Disintegrin and metalloproteinase domain-containing protein 17 (Homo sapiens), P78536. recombinant ADAM17, EDANS/DABCYL FRET peptide cleavage. inhibition, % at 6.95 µM. 370,000 tested, 0.83% active. AID 720648, 2013;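 active = inhibition above the mean of compounds lying between control limits plus 3 SD, set per campaign, cut at about 8.5% in these data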;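 note: 0% = DMSO-only wells as the low control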
Target sequence (P78536 215-824 limits assumed): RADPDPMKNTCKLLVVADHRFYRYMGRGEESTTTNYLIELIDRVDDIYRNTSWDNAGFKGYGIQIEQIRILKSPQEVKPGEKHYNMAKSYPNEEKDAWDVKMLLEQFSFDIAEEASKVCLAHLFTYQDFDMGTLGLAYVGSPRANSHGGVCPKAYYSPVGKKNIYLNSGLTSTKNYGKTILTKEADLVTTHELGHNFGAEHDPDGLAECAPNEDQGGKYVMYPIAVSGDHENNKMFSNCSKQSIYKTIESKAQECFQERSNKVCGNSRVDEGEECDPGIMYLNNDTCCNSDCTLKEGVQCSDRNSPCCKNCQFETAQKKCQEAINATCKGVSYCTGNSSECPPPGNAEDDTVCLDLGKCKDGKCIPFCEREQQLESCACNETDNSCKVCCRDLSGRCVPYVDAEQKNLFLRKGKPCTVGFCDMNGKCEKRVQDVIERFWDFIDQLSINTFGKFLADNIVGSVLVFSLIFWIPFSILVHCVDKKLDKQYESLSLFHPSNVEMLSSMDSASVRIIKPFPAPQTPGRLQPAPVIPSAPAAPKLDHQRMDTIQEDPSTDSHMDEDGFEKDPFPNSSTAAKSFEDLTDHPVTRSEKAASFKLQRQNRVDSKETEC
proKLK7 act – proKLK7 zymogen activators, primary screen, biochemical, fluorescence intensity. Kallikrein-7 (Homo sapiens), P49862. purified proKLK7, EDANS-DABCYL substrate fluorescence; 100% is mature enzyme control, 0% vehicle. activation, % at 7 µM. 370,000 tested, 0.9% active;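 active = activation above the mean of all tested compounds plus 3 SD, computed per campaign excluding outliers beyond control limits, cut at about 13% in these data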
PLCg1 ctr – PLC-gamma1 enzyme inhibitors, counter-screen for PLC-beta3 inhibitor project, biochemical, fluorescence; shares compounds with PLC-gamma1 inh; inhibition, % at 12.3 µM; 3,300 tested, 3.1% active; purified PLC-gamma1, fluorogenic substrate
PLCbeta3 conf – PLC-beta3 inhibitor confirmation, biochemical, fluorescence, purified enzyme; inhibition, % at 12.3 µM; shares compounds with PLC-gamma1 inh; 3,300 tested, 1% active; fluorogenic substrate fluorescence; in the data active = inhibition above about 11%
Starred values were filed as active, the others as inactive; i = inactive; . = no result shown. Compounds with a hit are over-represented: about 2.9% of the library has one in this group of screens. Cut-off read from the data, not from the text of the source, unless noted: active = inhibition above about 9.5%; inactive = the rest.

SMILES | ADAM10 inh | PLC-gamma1 inh | PLCb3 inh | ADAM17 inh | proKLK7 act | PLCg1 ctr | PLCbeta3 conf
CSc1cc(SC)ncn1 | -18 | 5 | 12* | 1 | -1 | -6 | -1
O=C(CNC(=O)c1ccccc1Br)N/N=C\c1cc([N+](=O)[O-])cc(Br)c1O | 10 | -1 | -4 | 1 | 0 | . | .
CCCCn1nnnc1C(c1cc2ccccc2o1)N1CCN(c2ccncc2)CC1 (stereo not given) | -4 | 0 | 1 | 0 | 0 | . | .
CCC(C)NCCCCOc1ccc(Cl)cc1C (stereo not given) | -2 | 12* | 4 | 3 | -1 | 7 | 3
Cn1cc([N+](=O)[O-])c(C(=O)Nc2cc(Oc3ccccc3)cc([N+](=O)[O-])c2)n1 | 4 | 0 | -1 | 1 | 0 | . | .
CC(NC(=O)c1ccc(F)cc1)c1ccc2c(c1)CCCC2 (stereo not given) | 12 | 13* | 14* | 2 | 0 | 3 | 0
COCCCNC(=S)Nc1c(C)cc(C)cc1C | 6 | 13* | 6 | 8 | 1 | -5 | -4
FCCCOc1ccc(-c2ccnc3ncnn23)cc1 | i | i | i | i | 3 | . | .
CN1C(=O)c2cc(NC(=O)Cc3ccccc3)ccc2OC[C@H]2O[C@H](CC(=O)O)CC[C@H]21 | -2 | -4 | -3 | 0 | 0 | . | .
C[C@@H]1C(c2cccc(Cl)c2)=NN(c2ccccc2)[C@H]1C(=O)N1CCOC1=O | -149 | -74 | -111 | -38 | 6 | . | .
Cc1cccc(NS(=O)(=O)c2ccc(C3CCCCC3)cc2)n1 | -129 | -36 | -53 | -43 | 2 | . | .
COc1cc(/C=N/NC(=O)c2cc[n+]([O-])cc2)ccc1O | 12 | 17* | 10 | 8 | 0 | 3 | 2
COc1ccc2c(c1)CN1CN(Cc3ccccc3)S(=O)(=O)CC21 (stereo not given) | -24 | -11 | -15 | -7 | 0 | . | .
CN1CCOc2ccc(S(=O)(=O)NCCc3ccc(Cl)cc3)cc21 | 13 | 13* | -7 | 6 | 0 | 4 | 0
CCOc1ccc(-c2nc(CSCC(=O)NC3CCC3)c(C)o2)cc1 | -9 | -2 | -3 | -4 | . | . | .
CCOC(=O)c1c(CC(C)C)csc1NC(=O)CCl | 14 | 6 | 11* | 8 | 1 | -3 | -6
CCCCNC(=O)O[C@H]1CC[C@@]23CCCN2C(=O)CCC[C@H]3C1 | -6 | 3 | 2 | 0 | . | . | .
CCOc1ccc(NS(=O)(=O)c2ccc(OC)c(C)c2)cc1 | 13 | 8 | 2 | 3 | 0 | . | .
COc1cc(C(=O)N2CCCCC2c2cc(C(=O)NC(C)C)no2)cc(OC)c1C (stereo not given) | 0 | 13* | 4 | 3 | 0 | -2 | 0

Screening data as filed in PubChem.
